Results taken from paper PMC4336329 (PLoS ONE, 2015).
Among all 310,000 compounds or so, about 14,000 (4.5%) showed an effect of 50% or more. The effect is printed as a negative number. What follows is part of a selection rich in strong results, with near analogues and random picks from the rest.

These compounds were tested against human ether-à-go-go-related gene (hERG) potassium channel (human, UniProt Q12809) (assay: primary screen, population patch clamp on CHO cells stably expressing hERG; higher = less effect of the substance).
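Note: peak tail current of the secondary pulse compared with the same well before compound.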

human ether-à-go-go-related gene (hERG) potassium channel, sequence (Q12809 whole entry, looked up): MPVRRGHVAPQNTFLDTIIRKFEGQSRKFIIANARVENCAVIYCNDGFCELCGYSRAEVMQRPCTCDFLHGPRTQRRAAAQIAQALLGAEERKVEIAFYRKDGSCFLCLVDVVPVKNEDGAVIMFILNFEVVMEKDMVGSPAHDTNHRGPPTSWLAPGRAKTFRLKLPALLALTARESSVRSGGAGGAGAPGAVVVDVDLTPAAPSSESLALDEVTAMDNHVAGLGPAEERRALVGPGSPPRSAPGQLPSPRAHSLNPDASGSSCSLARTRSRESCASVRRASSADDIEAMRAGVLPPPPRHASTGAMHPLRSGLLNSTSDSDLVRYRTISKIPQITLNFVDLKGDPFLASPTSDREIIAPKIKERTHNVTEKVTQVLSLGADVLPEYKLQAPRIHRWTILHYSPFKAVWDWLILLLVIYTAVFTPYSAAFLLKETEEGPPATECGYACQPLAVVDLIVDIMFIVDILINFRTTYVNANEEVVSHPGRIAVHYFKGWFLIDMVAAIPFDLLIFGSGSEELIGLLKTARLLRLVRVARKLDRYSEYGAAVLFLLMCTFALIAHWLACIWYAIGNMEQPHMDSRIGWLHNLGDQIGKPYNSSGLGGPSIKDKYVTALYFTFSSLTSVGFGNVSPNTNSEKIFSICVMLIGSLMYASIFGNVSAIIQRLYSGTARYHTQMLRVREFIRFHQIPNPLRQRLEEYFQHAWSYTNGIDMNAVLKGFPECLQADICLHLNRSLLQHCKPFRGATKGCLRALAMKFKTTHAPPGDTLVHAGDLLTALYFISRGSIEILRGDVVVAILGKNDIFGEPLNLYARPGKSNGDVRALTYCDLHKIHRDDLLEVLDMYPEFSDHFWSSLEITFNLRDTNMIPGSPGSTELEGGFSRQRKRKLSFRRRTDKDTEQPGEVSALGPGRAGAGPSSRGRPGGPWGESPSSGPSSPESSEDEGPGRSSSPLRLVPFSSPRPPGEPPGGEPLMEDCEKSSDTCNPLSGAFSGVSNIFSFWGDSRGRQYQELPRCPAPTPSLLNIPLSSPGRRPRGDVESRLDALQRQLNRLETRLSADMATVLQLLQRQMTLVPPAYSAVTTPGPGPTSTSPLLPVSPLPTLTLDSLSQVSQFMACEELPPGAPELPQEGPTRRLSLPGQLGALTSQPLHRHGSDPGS

Structure (SMILES)	hERG current change (%, negative = inhibition) at 10uM
O=C(C(=O)N1CCN(c2ccccc2)CC1)c1c[nH]c2ccccc12	4.09%
NC(=O)CSc1nccn1Cc1ccc(Cl)cc1	19.1%
CSc1cccc(CN2CCCC(CNC(=O)c3ccc(F)cc3)C2)c1 (stereo not shown)	-74.1%
COc1ccc(NC(=S)N(CCCN2CCN(C)CC2)Cc2cccs2)cc1	-53.4%
Cc1cccc(OCC(=O)N2CCN(C(=O)COc3ccc(Cl)cc3)CC2)c1	-72.2%
O=C(COc1ccc2c3c(c(=O)oc2c1)CCCC3)NC(Cc1ccc(Cl)cc1)C(=O)O (stereo not shown)	5.92%
C[C@H]1CN=C(Nc2ccccc2)N1CC1CCC1	-0.391%
COc1ccccc1NC(=S)N1CCc2cc(OC)c(OC)cc2C1	-0.62%
O=C(CN1CCN(Cc2ccc(Cl)cc2)C1=O)NCCCN1CCOCC1	-2.85%
CC(NC1CCCCC1)C(=O)NN=C(c1ccccc1)c1ccccc1 (stereo not shown)	-32.1%
N#Cc1ccccc1S(=O)(=O)N1CCN(CC(=O)NCC2(N3CCOCC3)CCCCC2)CC1	-27.3%
O=C1/C(=C\c2ccc(Br)o2)SC(=Nc2ccccc2)N1c1ccccc1	-10.1%
CSc1ccc(CN2CCN(C(=O)Cc3ccccc3)CC2)cc1	-12.1%
Cc1ccc(C)c(N2CCN(C(=O)CCCOc3cc(=O)n(C)c4ccccc34)CC2)c1	-40.8%
CC(=O)c1ccc(OCC(=O)N2CCN(S(=O)(=O)c3ccc(C)cc3C)CC2)cc1	-61.6%
CCOC(=O)C1CCN(C(=O)CS(=O)Cc2nc(-c3ccc(C)cc3)oc2C)CC1 (stereo not shown)	-0.626%
CCCCCCCSc1cc(OC)c(CCNC)cc1OC.O=C(O)/C=C\C(=O)O	-41.3%
COc1ccc(CNC(=O)CN2CCC(C(=O)c3ccc(OC)cc3)CC2)cc1	-58%
O=C(COc1ccc(F)c(Cl)c1)N1CCN(c2ccccn2)CC1	-55.3%
Fc1ccccc1N1CCN(CCCc2ccccc2)CC1	-64.7%

Structure (SMILES)	hERG current change (%, negative = inhibition) at 10uM
O=C(Nc1ccc(Cc2ccncc2)cc1)c1cccc([N+](=O)[O-])c1	13.6%
O=C(CCN1C(=O)c2ccccc2C1=O)OCN1C(=O)c2ccccc2C1=O	-11.5%
O=C(NCCCN1CCCC1=O)c1cc(NS(=O)(=O)c2ccc(F)cc2)cc(NS(=O)(=O)c2ccc(F)cc2)c1	-4.88%
CCCCCC#CCN1CCN(C23CC4CC(CC(C4)C2)C3)CC1	-58.6%
CC(=O)c1ccc(NC(=O)CSc2nnc(-c3ccncc3)n2C2CC2)cc1	-5.46%
CN(Cc1cnccn1)Cc1cn(Cc2ccccc2)nc1-c1ccc2c(c1)OCO2	-23%
COc1ccc(N2C(=O)c3ccccc3NC2c2ccc(OC)c(CSc3ccccn3)c2)cc1 (stereo not shown)	2.62%
COc1cc(/C=N/n2cnnc2)ccc1OCc1ccccc1	6.55%
C=CCC1(CC=C)CCCN1C(=O)C1CCC(=O)N(CCc2ccccc2)C1 (stereo not shown)	-12.5%
CN(Cc1ccccc1)c1nc2c(c(=O)[nH]c(=O)n2C)n1CCCc1ccccc1	-51.8%
O=C(NCCn1ccc2ccccc21)c1cccc([N+](=O)[O-])c1	-16.9%
COC(=O)c1ccccc1NC(=O)C1CCN(C(=O)N2CCOc3ccccc32)CC1	-59.6%
CCN(CC)c1ccc(/C=N/Nc2nc(C)cc(=O)[nH]2)cc1	-20.5%
Cc1ccc(-c2csc(N(CCCN(C)C)C(=O)c3ccco3)n2)cc1.Cl	-74.8%
COc1c(Cl)cc(C(=O)NN)cc1Cl	0.95%
COc1ccc(N2CC(C(=O)Nc3ccc4c(c3)OCCO4)CC2=O)cc1 (stereo not shown)	4.94%
CCOC(=O)C1CCCN(Cc2nc(N)nc(Nc3ccccc3)n2)C1 (stereo not shown)	-71.2%
CCC(=NCCc1c[nH]c2ccccc12)c1c(O)n(C)c(=O)n(C)c1=O	-10.8%
O=C(C[n+]1ccc(C(=O)N/N=C/c2ccc(O)cc2)cc1)c1ccccc1.[Br-]	-6.07%
COC(=O)C(C(=O)OC)C(C[N+](=O)[O-])c1ccc(OC)cc1 (stereo not shown)	-6.91%

Structure (SMILES)	hERG current change (%, negative = inhibition) at 10uM
CC1(c2ccccc2)NC(=O)N(CC(=O)NNC(=O)c2ccccc2)C1=O (stereo not shown)	21.3%
COc1ccc(CNc2nc3ccccc3n2Cc2ccccc2)cc1OC	-44.7%
CCOc1ccc(-n2c(SCC(=O)Nc3cc(C(=O)O)ccc3Cl)nc3ccccc3c2=O)cc1	28.8%
CNc1ccc(Br)cc1C(O)c1ccccc1 (stereo not shown)	-3.18%
CC(C)NC(=O)C1(O)c2ccccc2NC(=O)N1c1ccc(Cl)c(Cl)c1 (stereo not shown)	9.1%
COc1ccc(CNC(=O)C2CCN(C(=O)[C@@H]3Cc4ccccc4CN3)CC2)cc1	-24.8%
CCC(=O)Nc1ccc(NC(=O)c2cccc3c(Br)cccc23)cc1	3.96%
Cc1sc2ncnc(NCC3(N4CCOCC4)CCCCC3)c2c1C	-71.1%
CC1=NN(C(C#N)c2ccc(F)cc2)C(c2ccccc2)C1 (stereo not shown)	4.44%
CCn1c(=O)c2ccccc2n(Cc2cccc([N+](=O)[O-])c2)c1=O	15.3%
CCn1nc(C)c(CNC(=O)CCc2nnc(Cc3c[nH]c4ccccc34)o2)c1C	42%
CCn1ncc(S(=O)(=O)N2CCN(c3cccc(OC)c3)CC2)c1C	5.68%
OCc1nc2ccccc2n1CC(O)COc1ccccc1 (stereo not shown)	6.25%
O=C(Nc1cccc(-n2cnnn2)c1)c1ccco1	-0.205%
CCOc1cc2c(cc1OCC)C(C(=O)O)C(c1cc(OC)c(OC)c(OC)c1)N(C)C2=O (stereo not shown)	3.02%
COc1cc(CNCc2ccccn2)ccc1OCc1c(Cl)cccc1Cl.Cl	-51.5%
CN1CCN(c2ccncc2S(=O)(=O)N2CCCCC2)CC1	14.7%
Cc1ccc2c(Cl)c(C(=O)NCc3cccnc3)sc2c1	-46.4%
